High-throughput results from PubChem.
MEKK2 WT-MEK5 – raises or lowers MEK5 binding to wildtype human MEKK2 PB1 domain; bead flow cytometry, Alexa488-MEK5 binding to MEKK2 WT; actives lie on both sides; binding response (% of control), % at 10 µM; 290,000 tested, 1.1% active; AID 1531; in the data active means binding response below about 67% or above about 130%
MEKK3 PB1 HTS – raises or lowers MEK5 binding to the human MEKK3 PB1 domain; Q99759; bead-based flow cytometry, Alexa488-MEK5 binding to MEKK3; actives lie on both sides; 0 = blocked by unlabeled MEK5, 100 = vehicle; binding response (% of control), % at 10 µM; 290,000 tested, 1.4% active; AID 1529;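 active means binding response more than 3 SD above or below the average of its plate-row segment, actives on both sides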;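 further: Alexa488 bead fluorescence after subtracting the streptavidin-only scavenger bead signal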
GRK2 inh – blocks RNA aptamer binding to human GRK2; bead flow cytometry, FAM-aptamer displacement from GRK2; inhibition of aptamer binding, % at 10 µM; 330,000 tested, 0.59% active; P25098;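 active means inhibition of aptamer binding above 40%, roughly 3 SD of noise, on plates passing a quality check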;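 further: median bead fluorescence of bound FAM aptamer so fluorescent compounds give negative values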
MEKK2 mut-MEK5 – signal of MEK5 binding to mutant human MEKK2 PB1 domain; percent response, % at 10 µM; 290,000 tested, 0.35% active; bead flow cytometry, Alexa488-MEK5 binding to MEKK2 mutant; in the data active means percent response above about 24%, passing the limit was not always enough
MEKK2wt confirm – raises or lowers MEK5 binding to wildtype human MEKK2, retest | shares compounds with MEKK3 PB1 HTS | bead flow cytometry, Alexa488-MEK5 binding to MEKK2 WT; actives lie on both sides | binding response (% of control), % at 10 µM | 5,900 tested, 2.4% active | AID 1892; in the data active means binding response below about 16% or above about 210%; inactive means in between
MEKK2mut-MEK5 – signal of MEK5 binding to mutant human MEKK2, retest; shares compounds with MEKK3 PB1 HTS; bead flow cytometry, Alexa488-MEK5 binding to MEKK2 mutant; percent response, % at 10 µM; 5,900 tested, 2% active; AID 1893; in the data active means percent response mostly above about 71%, no sharp cut-off; inactive means mostly below about 38%;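 further: higher means compound restores mutant binding toward wildtype level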
MEKK3-MEK5 inh – confirmation of inhibitors of MEK5 binding to human MEKK3. shares compounds with MEKK3 PB1 HTS. bead flow cytometry, Alexa488-MEK5 binding to MEKK3; stronger effect = lower value. binding response (% of control), % at 10 µM. 5,900 tested, 1.8% active;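 active means binding response below 72% of control, or above a set upper limit, though filed actives all read lower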;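 further: 100% = DMSO only wells and 0% = binding blocked by excess unlabeled MEK5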
GRK2 CP1 – confirmation of human GRK2 inhibitors displacing RNA aptamer; shares compounds with GRK2 inh; bead-bound GRK2, FAM-aptamer displacement, flow cytometry; aptamer displacement, % at 10 µM; 2,000 tested, 4% active; AID 504451;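 active means aptamer displacement above 40%, near three times the noise of non-fluorescent compounds, on plates passing quality checks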;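 further: negative values mostly reflect intrinsic compound fluorescence rather than true enhancement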
FAM quench CP1 – aptamer fluorescence quenching in GRK2 counter-screen; shares compounds with GRK2 inh; Carboxyfluorescein RNA aptamer on beads, flow cytometry quenching; stronger effect = lower value; fluorescence response (% of DMSO), % at 10 µM; 2,000 tested, under 10 active;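 active means compounds that quench the bead-bound fluorescent RNA probe, cutting fluorescence to under half of the solvent control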;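 further: counterscreen run without GRK2 so only probe quenching by compound is measured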
GRK2 confirm 2 – confirmation of human GRK2 inhibitors binding RNA aptamer site. 360 tested, under 10 active. AID 504782. shares compounds with GRK2 inh. inhibition of aptamer binding, % at 10 µM. bead-bound GRK2, FAM-aptamer displacement, flow cytometry;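 active means inhibition of aptamer binding above 40%, about triple the noise seen with nonglowing compounds, on plates passing quality control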;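 further: negative values mostly come from compounds that fluoresce themselves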
FAM quench CP2 – quenches fluorescent RNA aptamer, GRK2 hit artifact. shares compounds with GRK2 inh. carboxyfluorescein RNA aptamer beads, flow cytometry quenching; stronger effect = lower value. fluorescence response vs DMSO, % at 10 µM. 360 tested, under 10 active. AID 588494;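 active means response vs DMSO under 50%, meaning signal dropped by over half, treated as fluorescence quencher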;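 further: labelled aptamer on streptavidin beads without GRK2 as a quench counter-screen; 100% = bead fluorescence of DMSO wells and lower means quenching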
An asterisk follows results filed as active; ? = inconclusive; nt = no result shown; [ ] = dose if it differs, or a comment. An excerpt weighted towards active compounds, which were near 2.5% of everything screened.

SMILES	MEKK2 WT-MEK5	MEKK3 PB1 HTS	GRK2 inh	MEKK2 mut-MEK5	MEKK2wt confirm	MEKK2mut-MEK5	MEKK3-MEK5 inh	GRK2 CP1	FAM quench CP1	others
CC1Cc2ccccc2N1C1=NS(=O)(=O)c2ccccc21 (stereo not given)	97.0	100.0	4.0	-3.0	nt	nt	nt	nt	nt
Cc1cc(NC(=O)CSc2nc(-c3cccs3)cc(C(F)(F)F)n2)no1	-7.0*[inhibitor]	89.0	45.0*	-35.0	96.0	0.0	100.0	0.6	92.4
CC(=Nc1ccccc1)C1=C(O)CCCC1=O	105.0	136.0*	35.0	1.0	97.0	-1.0	93.0	3.6	97.2
COc1ccc(OC)c(C2=NO[C@@H]3C(=O)N(c4cc(Cl)ccc4OC)C(=O)[C@H]23)c1	95.0	100.0	2.0	0.0	nt	nt	nt	nt	nt	GRK2 confirm 2=4.6;FAM quench CP2=?
Cn1c2ccccc2c2cc(C(=O)OCC(=O)N3CC(=O)Nc4ccccc43)sc21	101.0	100.0	40.0	0.0	nt	nt	nt	3.6	105.0
Fc1ccc(CSc2ccc(-c3ccc4c(c3)OCO4)nn2)cc1	105.0	135.0*	49.0*	0.0	105.0	7.0	104.0	nt	nt	GRK2 confirm 2=12.9;FAM quench CP2=99.0
CN1Cc2sc(N)c(C#N)c2CC1(C)C	52.0*[inhibitor]	88.0	52.0*	-14.0	94.0	4.0	88.0	3.1	96.5
CCC1CCCCN1Cc1nc2c(c(=O)n(C)c(=O)n2C)n1CC(C)C (stereo not given)	116.0	116.0	0.0	9.0	nt	nt	nt	4.1	97.1
O=C1CC(c2ccc3c(c2)OCCO3)Oc2ccc([N+](=O)[O-])cc21 (stereo not given)	134.0*	109.0	42.0*	17.0	93.0	-27.0	95.0	-2.0	101.5
Cc1ccc(CSc2nnc(SCC(=O)N/N=C/C=C/c3ccccc3[N+](=O)[O-])s2)cc1	96.0	90.0	0.0	-1.0	nt	nt	nt	nt	nt
O=C(C[n+]1cnn(CC(=O)c2ccc(Cl)cc2Cl)c1)c1ccc([N+](=O)[O-])cc1	157.0*	101.0	59.0*	24.0	122.0	5.0	105.0	-22.9	97.0
O=C(CCCN1C(=O)c2ccccc2C1=O)N1CCc2ccccc2C1	99.0	99.0	0.0	-5.0	nt	nt	nt	nt	nt
COc1ccc(S(=O)(=O)N2CCCCC2)cc1NC(=O)CSc1ncnc2ccccc12	87.0	97.0	0.0	4.0	nt	nt	nt	nt	nt
Cc1oc(-c2ccccc2Cl)nc1CSc1nc2c(c(=O)[nH]1)CCC2	81.0	75.0*[inhibitor]	56.0*	-8.0	97.0	-3.0	100.0	7.0	98.5
Fc1ccccc1N1CCN(C(c2ccncc2)c2nnnn2C2CCCC2)CC1 (stereo not given)	81.0	77.0*[inhibitor]	53.0*	-16.0	123.0	6.0	105.0	-2.2	103.8
C=CCN(Cc1cc(OC)ccc1OC)C(=O)c1cc2ccc(OC)cc2[nH]1	94.0	97.0	30.0	2.0	nt	nt	nt	nt	nt
